This is a sample that favours compounds with a hit; in the whole collection about 19% have one here.
DT40 TDP1 CPT: qHTS for Inhibitors of human tyrosyl-DNA phosphodiesterase 1 (TDP1): qHTS in cells in presence of CPT. chicken DT40 Tdp1-/-;hTDP1 cells + 20 nM CPT, ATP luminescence, 48 h. Potency, µM (doses to about 46.2 µM), inactives show top-dose activity change, negative = growth inhibition, hits mostly inhibitors. AID 686979, 2013. 420,000 compounds, 12% hits; also: potency is read from the fitted curve at half-maximal effect; nearly all actives have a fitted effect of over 55% in size
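Chicken DT40 Tdp1-/- cells stably complemented with human TDP1 were seeded at 400 cells/well in medium containing 20 nM camptothecin, exposed to pin-transferred compounds, and grown at 37 °C for at least 48 hr. Viability was read as ATP luminescence.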
IL-1B inflam inh: qHTS for Inhibitors of Inflammasome Signaling: IL-1-beta AlphaLISA Primary Screen. activity change, % at 57.5 µM. 360,000 compounds, 4.7% hits. THP-1 LPS/ATP IL-1B secretion, AlphaLISA, 16 h; hits give low values; in the data active = activity change below about -50%; inconclusive = mostly about -30% to -49%
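THP-1 cells pretreated 1 hr with compounds (up to 57.5 uM final), then stimulated with LPS (250 ng/mL final) plus ATP (1.25 mM final); secreted IL-1B measured by AlphaLISA after 16 hr, decreased signal indicating inhibition.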
HT1080-NT tox: qHTS for induction of synthetic lethality in tumor cells producing 2HG: qHTS for the HT-1080-NT fibrosarcoma cell line; HT-1080-NT fibrosarcoma viability, CellTiter-Glo ATP luminescence, 48 h; Potency, µM (highest dose often 46.1 µM), without a hit: top-dose activity, negative = less viability, actives largely listed as cytotoxic; 360,000 compounds, 1.6% hits; AID 686970, 2013;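 also: NT is the 2HG producing partner of a matched IDH1 knockdown line; potency is read from the fitted curve at half-maximal effect; 0% = DMSO-treated cells and -100% = media-only wells without cells; nearly all actives have a fitted effect of over 55% in size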
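Read-out is CellTiter-Glo luminescence after 10 minutes at room temperature, following 48 hours' compound treatment of HT-1080-NT cells (750 cells/well, RPMI, 5% FBS, 37 degrees C).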
HT1080 IDH1KD tx: qHTS for induction of synthetic lethality in tumor cells producing 2HG: qHTS for the HT-1080-IDH1KD cell line. HT-1080 IDH1 knockdown viability, ATP luminescence, 48 h. Potency, µM (highest dose often 46.1 µM), inactives show at the top dose activity, negative = toxicity, hits mostly cytotoxic. AID 686971, 2013. 360,000 compounds, 2% hits;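 also: potency is read from the fitted curve at half-maximal effect; 0% = DMSO wells and -100% = cell-free medium wells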
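After a 2 h attachment period, IDH1KD HT-1080 cells took pin-transferred compound for 48 h at 37 °C; ATP-based luminescence after 10 min room-temperature reagent incubation reported viability.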
TDP1 cell noCPT: qHTS for Inhibitors of human tyrosyl-DNA phosphodiesterase 1 (TDP1): qHTS in cells in absence of CPT | DT40 Tdp1-/- hTDP1 cells, no CPT, ATP luminescence, 48 h | Potency, µM (top dose mostly 46.2 µM), without a hit: top-dose activity change, negative = growth inhibition, actives largely listed as inhibitors | 420,000 compounds, 15% hits | AID 686978, 2013; also: potency is read from the fitted curve at half-maximal effect; nearly all actives have a fitted effect of over 55% in size
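Chicken DT40 Tdp1-/- cells stably complemented with human TDP1 were seeded at 400 cells/well with DMSO in place of 20 nM camptothecin. After compound pinning, cells grew at least 48 hr at 37 °C; viability read by CellTiter-Glo luminescence.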
An asterisk follows results filed as active; ? = inconclusive; / = not tested or not shown; [ ] = remark or other dose. Unless noted, calls follow the shape of the dose curve; as a rule, active = well fitted curve in the direction sought with a large enough effect; inconclusive = small, poorly fitted or top-dose-only effect, or another doubt; inactive = no such curve, though single readings can be large; an effect the other way counts as inactive or inconclusive. Unless noted, % is scaled to controls: 0 for no effect and ±100 for the full control effect.

SMILES	DT40 TDP1 CPT	IL-1B inflam inh	HT1080-NT tox	HT1080 IDH1KD tx	TDP1 cell noCPT
CSc1ccc(CN2CCN(c3ccccc3C)CC2)cc1	?	-16.7	-19.2%	-21.3%	?
COC(=O)C1=C(c2ccc(OC(F)(F)F)cc2)C[C@@H]2CC[C@H]1N2C(=O)NCCO	-13.2%	5.7	19.4%	10.3%	-25.8%
O=C1CN(O)C(c2ccccc2)=c2cc(Br)ccc2=N1	-0.2%	8.3	13.6%	4.6%	-29.9%
C[n+]1c(-c2ccccc2)c2cc(N)ccc2c2ccc(N)cc21	0.517µM*	0.0	6.51µM*	1.3µM*	0.164µM*
COC(=O)C1=C(c2ccccc2)C[C@@H]2CC[C@H]1N2C(=O)NC1CCCCC1	?	10.4	19.7%	-6.6%	?
Cc1onc(-c2ccccc2Cl)c1C(=O)OCC(=O)c1ccc2c(c1)OCCO2	?	-20.9	-18.3%	-19.9%	14.6µM*
O=c1[nH]c(=O)n(CCC2=CCCCC2)c(O)c1C=NC1CCN(Cc2ccccc2)CC1	14.6µM*	?	-20.7%	-11.2%	16.4µM*
Nc1ccc(CCN2CCN(c3cccc(C(F)(F)F)c3)CC2)cc1	?	-9.8	-27.4%	-22.5%	23.1µM*
Cc1ccc(NC(=O)c2ncn(CCCNCCN3CCOCC3)n2)cc1C	-13.1%	-2.2	-4.0%	-0.7%	-12.3%
C/C=C/CC#N	1.0%	29.5	22.0%	5.0%	-9.9%
CC(=O)OC1CCC2(C)C(CCC3C2CC(=O)C2(C)C3CC(N3CC3)C2C(C)=O)C1 (configuration not stated)	7.31µM*	-72.1*	-5.3%	-17.8%	13µM*
O=NN1CCCCC1	17.2%	6.5	?	16.8%	15.5%
CC(=O)NC(C)Cc1ccccc1 (configuration not stated)	11.2%	7.7	6.6%	1.4%	-9.9%
Cc1ccc(C(C)C)c(OCCn2c(=O)oc3ccccc32)c1	29.1µM*	-3.2	-3.3%	-8.5%	?
N#Cc1cc(NC(=O)c2ccc(Cl)cc2)ccc1Sc1ccccc1	20.6µM*	-60.9*	?	20.6µM*	16.4µM*
C#C[C@]1(O)CC[C@H]2[C@@H]3CCC4=CC(=O)CCC4=C3C=C[C@@]21CC	13.3µM*	/	/	/	9.44µM*
c1cc2c(cc1N1CCCCC1)CNCc1cnnn1-2	-12.9%	8.9	?	8.4%	-5.6%
CSCCC(N=Cc1c(O)n(-c2ccc(Br)cc2)c(=O)[nH]c1=O)C(=O)OC(C)(C)C (configuration not stated)	-7.1%	15.0	-5.6%	-4.0%	-18.0%
c1cc(CN2CC3(CCNCC3)C2)ccn1	-12.6%	/	/	/	-16.3%
CCCCCc1nc2ccccc2c(=O)n1-c1ccccc1[N+](=O)[O-]	?	-5.7	-14.5%	3.0%	16.4µM*
O=c1[nH]c2ccccc2n1C1CCN(C(c2ccccc2)c2nnnn2-c2ccc3c(c2)OCCO3)CC1 (configuration not stated)	18.4µM*	-1.5	?	?	18.4µM*
COc1cc(OC)c(OC)cc1CNCCc1cccc(F)c1	-27.3%	-16.6	-8.6%	-0.1%	?
CC1CCN(C(=O)c2ccc(N3CC4CC(C3)c3cccc(=O)n3C4)c([N+](=O)[O-])c2)CC1 (configuration not stated)	6.9%	0.0	9.3%	17.9%	?
CCC(OC(C)=O)C(CC(C)NC)(c1ccccc1)c1ccccc1 (configuration not stated)	21.9µM*	/	/	/	24.6µM*
COC(=O)C(=O)N1CC2(C)CNCC(C)(C1)C2=O	3.5%	12.0	8.0%	18.1%	-17.8%
